Experimental findings from PubChem BioAssay AID2014 (Sanford-Burnham Center for Chemical Genomics, 2009) are described below.

Hit rate of the full screen: of about 290,000 compounds, about 3,000 (1%) were called active. How the calls were made is not given here. Many of the other results were omitted from the sample, so actives are more common in it than they were.

For orientation: inhibition means the change of the read-out against control, counted positive when it falls.

The target of this test is Polyadenylate-binding protein 1 (Homo sapiens) (UniProt P11940). The experiment in a line: PABP poly(A) RNA binding inhibitors, primary screen, biochemical, fluorescence polarization, uHTS (AID 2014).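 Further: calls also rest on retests at 20 µM and on dose response follow-up.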 The settings on record: stronger effect = higher value.
Polyadenylate-binding protein 1 (Homo sapiens), sequence (P11940 whole entry, looked up): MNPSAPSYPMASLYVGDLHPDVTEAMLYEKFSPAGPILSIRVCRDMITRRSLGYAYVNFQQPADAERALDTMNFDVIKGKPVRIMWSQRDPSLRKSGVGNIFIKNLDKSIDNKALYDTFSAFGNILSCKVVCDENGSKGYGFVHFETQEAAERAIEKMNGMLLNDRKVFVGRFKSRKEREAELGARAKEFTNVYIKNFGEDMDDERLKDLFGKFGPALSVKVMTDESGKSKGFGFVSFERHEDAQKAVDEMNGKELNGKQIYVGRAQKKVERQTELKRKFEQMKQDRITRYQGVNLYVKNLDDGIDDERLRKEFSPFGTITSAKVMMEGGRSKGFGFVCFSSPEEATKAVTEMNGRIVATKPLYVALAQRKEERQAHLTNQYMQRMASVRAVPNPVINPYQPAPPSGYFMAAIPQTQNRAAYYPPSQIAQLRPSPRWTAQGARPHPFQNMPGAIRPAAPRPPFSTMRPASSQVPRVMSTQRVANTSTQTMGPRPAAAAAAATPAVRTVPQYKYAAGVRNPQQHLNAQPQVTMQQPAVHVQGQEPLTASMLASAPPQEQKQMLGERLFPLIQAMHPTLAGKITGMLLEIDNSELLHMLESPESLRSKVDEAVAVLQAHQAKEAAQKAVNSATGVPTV

In the case of `CCN(CC)C(=O)Oc1ccc(NC(=O)N2CCOCC2)cc1`, the inhibition (at 35 µM) was 2.1% (inactive). Same read-out and setting: the same measure for `CC(=O)c1c(O)n(C2CCCCCC2)c(=O)[nH]c1=O`: 75.6% (active); for `COc1ccccc1NC(=O)N1C[C@@H]2C[C@@H](C1)c1cccc(=O)n1C2`: -1.1% (inactive). Still for that read-out and setting: the same measure for `O=C1NC(=O)N(CCc2ccc(F)cc2)C(=O)/C1=C/C=C/c1ccccc1`: -13.4% (inactive); for `O=C1NC(=O)N(Cc2ccco2)C(=O)/C1=C\c1cccn1CCOc1ccccc1`: 10.9% (inactive). On to `c1ccc(CC2CCCCN2)cc1` (stereo unspecified), for which the inhibition (at 35 µM) was 1.7% (inactive). The same measure, in the same setting: the same measure for `N#CC1=C(N)Oc2c(c(=O)oc3ccccc23)C1c1ccccc1OC(=O)c1cccs1` (stereo unspecified): -4.4% (inactive); for `O=c1[nH]c(=O)n(Cc2ccccc2)c(O)c1/C=N/Nc1c(F)c(F)c(F)c(F)c1F`: 71% (active). The same measure, in the same setting: the same measure for `CN(C)CCN(CC1CCCN(Cc2ccccc2F)C1)C(=O)Cc1ccc(F)c(F)c1` (stereo unspecified): 0.6% (inactive); for `CN(C)CCCN=Cc1c(O)n(Cc2ccco2)c(=O)[nH]c1=O`: 3% (inactive). With `COc1cccc(N2C(=O)NC(=O)/C(=C\c3ccc([N+](=O)[O-])s3)C2=O)c1`, the inhibition is, setting by setting: (at 35 µM) -6.1% (active); (confirmation repeats, at 20 µM) 95.4%.

In the case of `O=c1[nH]c(=O)n(CCc2ccccc2)c(O)c1/C=N/N1CCOCC1`, under “at 35 µM”, the inhibition is -1.6% (inactive). Still for that read-out and setting: the same measure for `COc1ccc(CNCCc2c[nH]c3ccccc23)cc1OC`: 11.6% (inactive); for `CCC(=NCCc1ccccc1)c1c(O)n(C2CCCCC2)c(=O)[nH]c1=O`: -9.2% (inactive). Still for that read-out and setting: the same measure for `CN1CCC(OC(=O)c2cccc(F)c2)CC1`: -7.8% (inactive); for `CCCCC(=O)N/N=C/c1c(O)n(-c2ccccc2)c(=O)[nH]c1=O`: 5.3% (inactive). For `O=C(O)c1ccccc1NC(=O)C1C2CCC(O2)C1C(=O)O` (stereo unspecified), the inhibition (at 35 µM) is -8.7% (inactive). In the case of `CCN1C(=O)C(=Cc2c(C)n(CC(=O)NCC3CCCO3)c3ccccc23)C(=O)N(CC)C1=S` (stereo unspecified), the inhibition (at 35 µM) is -3.1% (inactive).

Turning to `COc1ccc(CN2C(=O)NC(=O)/C(=C\c3ccc(OC)c(OC)c3OC)C2=O)cc1`, the inhibition runs as follows: (at 35 µM) 66.4% (inactive); (confirmation repeats, at 20 µM) 6.1%. In the case of `CN(C)c1ccc(/C=C2\CC3C4CC=C5CC(O)CCC5(C)C4CCC3(C)C2=O)cc1` (stereo unspecified), the inhibition was 53.3% (active) (at 35 µM) and 93.6% (confirmation repeats, at 20 µM).

Turning to `CN(C)C(=O)Oc1ccc2c(c1)O/C(=C\c1ccccc1)C2=O`, the inhibition (at 35 µM) is -6.7% (inactive). On the same count and under the same terms, the same measure for `Oc1cc2c(cc1CN1CCN(c3ccccc3)CC1)OCO2`: 2% (inactive). On the same count and under the same terms, the result for `CCN1CCN(Cc2cc(OC)c3c(c2)OCO3)CC1` reads 16.4% (inactive). Same read-out and setting: the result for `CC(C)c1ccc(OCC(=O)N2CCCN(C)CC2)cc1` reads -0.5% (inactive). As to `O=C1NC(=O)N(c2ccccc2)C(=O)/C1=C/c1ccc([N+](=O)[O-])s1`, the inhibition is 40.1% (inactive) (at 35 µM) and 30.8% (confirmation repeats, at 20 µM). On to `Cc1cccc(NC(=O)N2CC3CC(C2)c2cccc(=O)n2C3)c1` (stereo unspecified), for which the inhibition (at 35 µM) was -0.3% (inactive). With `COc1ccc2[nH]c3c(c2c1)CCN[C@H]3C`, the inhibition (at 35 µM) is 7.6% (inactive).

As for `O=c1c2ccccc2nc(-c2ccco2)n1-c1ccc(Br)cn1`, where the note is “at 35 µM”, the inhibition is 5.1% (inactive). On the same count and under the same terms, the result for `COc1ccc(N=Cc2c(O)n(C)c(=O)[nH]c2=O)cc1` reads -8.6% (inactive); that for `O=c1c2ccccc2nc(/C=C/c2ccc(F)cc2)n1-c1ccccc1O`, -9.7% (inactive).

Consider `COc1ccc(Br)cc1CNCCc1cccc(Cl)c1`, for which the inhibition (at 35 µM) was 3.3% (inactive). Same read-out and setting: the result for `CCN(CC)CCOC(=O)c1cc2cc(COC)ccc2o1` reads 70.7% (active).

With `c1ccc(CCNC2CCCCCC2)cc1`, the inhibition (at 35 µM) is 8.2% (inactive).

With `O=C(Cc1ccc(Cl)cc1)NCCN1CCN(C(=O)Cc2ccc(Cl)cc2)CC1`, the inhibition (at 35 µM) is 3.1% (inactive). With `COc1cccc(OC)c1C(=O)NC(=S)N1C[C@H]2C[C@H](C1)c1cccc(=O)n1C2`, the inhibition (at 35 µM) is 13.3% (inactive). Take `O=C(CN1CCCC1=O)NCCc1ccccc1`: the inhibition (at 35 µM) was -2.9% (inactive). Same read-out and setting: the same measure for `O=c1[nH]c(=O)n(CCc2ccc(F)cc2)c(O)c1/C=N/N1CCCCC1`: -15% (inactive); for `O=C(O)COc1ccccc1/C=C1\C(=O)NC(=O)N(CCC2=CCCCC2)C1=O`: 53.5% (active); for `Cc1ccc(C2CN(C)CC2C(=O)c2ccc(F)cc2)cc1` (stereo unspecified): 3.1% (inactive). Same read-out and setting: the same measure for `O=[N+]([O-])c1cnc2ccc3ccccc3c2c1`: 3.3% (inactive); for `CCNc1nc2[nH]c(=O)c3c(c2s1)OC(N)=C(C#N)C3c1cccs1` (stereo unspecified): 68.5% (active); for `CC(=O)Nc1ccc(C(=O)C(Cc2ccccc2)N(C)C)cc1` (stereo unspecified): -3.6% (inactive). The same measure, in the same setting: the result for `O=C(NC(=S)N1C[C@H]2C[C@H](C1)c1cccc(=O)n1C2)c1ccc(F)cc1` reads 2.2% (inactive).

For the compound `CC1CCC(N(C)C2CCN(C)CC2)CC1` (stereo unspecified), under “at 35 µM”, the inhibition was 10.9% (inactive). On the same count and under the same terms, the same measure for `Cc1cccc(N2C(=O)NC(=O)/C(=C\c3cnn(-c4ccccc4)c3)C2=O)c1`: -12.4% (inactive). On to `CC(C)n1c(=O)c(C=Nc2ccc(Br)cc2)c(O)n(Cc2ccco2)c1=O`, for which the inhibition was 6% (active) (at 35 µM) and 52% (confirmation repeats, at 20 µM). On to `CC1(C)Cc2c(C#N)c(N3CCNCC3)nc(-c3ccco3)c2CS1`, for which the inhibition (at 35 µM) is 47.2% (active) and the inhibition (confirmation repeats, at 20 µM) came to 59.2%. As for `O=c1c2ccccc2nc(/C=C/c2ccco2)n1-c1ccccc1O`, the inhibition (at 35 µM) is 43.7% (active) and the inhibition (confirmation repeats, at 20 µM) was found to be 54.4%.

Consider `CC(=NCC1CCCO1)c1c(O)n(-c2ccccc2)c(=O)[nH]c1=O` (stereo unspecified), for which, for the setting “at 35 µM”, the inhibition is -3.4% (inactive).

On to `COCCNC(=O)CN1C2CCC1CC(O)(c1cccnc1)C2` (stereo unspecified), for which the inhibition (at 35 µM) was 14.6% (inactive).

For the compound `C=CCN1C(=O)NC(=O)/C(=C/c2ccc(OCC(=O)Nc3ccc(C)cc3)cc2)C1=O`, for the setting “at 35 µM”, the inhibition is 8.1% (inactive).

Turning to `COc1ccccc1OC(=O)c1ccc(C)c(S(=O)(=O)N2CCOCC2)c1`, the inhibition (at 35 µM) is -7% (inactive). For `Cc1cc(/C=C2/C(=O)NC(=O)N(Cc3ccco3)C2=O)c(C)n1-c1ccc(C(=O)O)cc1`, the inhibition is 47.1% (inactive) (at 35 µM) and 23.1% (confirmation repeats, at 20 µM). Taken in the same sequence, the figures for `O=C1CC(=O)N(Cc2ccccc2)C(=O)N1CCCCCCN1C(=O)CC(=O)N(Cc2ccccc2)C1=O` were 25.8% (active) and 112%. As for `COc1ccc(N2C(=O)/C(=C/c3ccco3)C(=O)NC2=S)cc1`, the inhibition by setting is: (at 35 µM) 38.7% (active); (confirmation repeats, at 20 µM) 73.3%.

For the compound `O=C(N/N=C/c1c(O)n(Cc2ccccc2)c(=O)[nH]c1=O)c1ccccc1`, the inhibition (at 35 µM) is 15% (active) and the inhibition (confirmation repeats, at 20 µM) was 81.4%.

As to `O=C(N/N=C/c1c(O)n(C2CC2)c(=S)[nH]c1=O)c1ccccc1Cl`, the inhibition (at 35 µM) is 31% (inactive). On the same count and under the same terms, the result for `CCN(CC)C(=O)c1ccc(NC(=O)c2sccc2-c2ccccc2)cc1` reads -2.6% (inactive). The same measure, in the same setting: the result for `COc1ccc(CNCCc2ccc3c(c2)OCO3)c(OC)c1OC` reads 11.3% (inactive). Regarding `Cc1c(Oc2cc(NN3CCCCC3)c([N+](=O)[O-])cc2[N+](=O)[O-])cccc1[N+](=O)[O-]`, for the setting “at 35 µM”, the inhibition was 2.3% (inactive). Consider `COc1cccc(C(=O)N2C[C@H]3C[C@@H](C2)c2cccc(=O)n2C3)c1`, for which, under “at 35 µM”, the inhibition was 1.4% (inactive). Still for that read-out and setting: the result for `CN(C)S(=O)(=O)c1cc(C(=O)N2CCC(C(=O)O)(c3ccccc3)CC2)ccc1Cl` reads 7.1% (inactive).

With `Cn1c(O)c(C=Nc2ccc3c(c2)CCC3)c(=O)n(C)c1=O`, the inhibition (at 35 µM) was -0.7% (inactive).

As for `CC(C)(C)c1ccc(CN2C(=O)CN=C(c3ccccc3)c3ccccc32)cc1`, the inhibition (at 35 µM) was 12.1% (inactive).

Turning to `O=C(N/N=C/c1c(O)n(C2CC2)c(=S)[nH]c1=O)c1ccccc1`, the inhibition (at 35 µM) was 0.6% (inactive).
